Sampled rows, rich in hits. Any-hit rate of the full collection: about 2.6%.
TRPV1 potentiator: potentiators of human vanilloid receptor 1 (TRPV1) | Q8NER1 | TRPV1-expressing cells, Fluo-8 calcium influx, capsaicin EC20 potentiation | potentiation, % at 8.33 µM | actives 0.02% (n = 320,000) | AID 540277; in the data active means potentiation above about 80%; inconclusive means between about 30% and that limit; further: 0% is about no effect
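TRPV1-expressing cells were cultured overnight at 35.5C and loaded with Fluo-8 calcium dye for 40 to 90 min at room temperature. After a 10 s baseline, compound was added and calcium influx was read kinetically for 3 min (ex 480/em 520 nm).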
TRPV1 ag: activates the human vanilloid receptor TRPV1; AID 540275; TRPV1-expressing cells, Fluo-8 calcium influx, agonist mode; actives 0.19% (n = 320,000); activation, % at 8.33 µM; Q8NER1; in the data active means activation above about 80%; inconclusive means between about 30% and that limit; further: 0% is about no effect
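Cells expressing TRPV1 were dye-loaded with Fluo-8 and read kinetically: 10 s baseline, 3 min after compound (agonist portion), then 2 min after EC20 capsaicin (allosteric enhancer portion). Calcium-bound dye fluorescence at 480/520 nm.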
ClpP mod: qHTS Assay for Activators of ClpP | Potency, µM (series often up to 57.5 µM), without a hit: top-dose activity change, negative = active | ATP-dependent Clp protease proteolytic subunit (Bacillus subtilis (strain 168)), P80244 | purified B. subtilis ClpP, FRET peptide cleavage, 20 min | actives 1.9% (n = 340,000) | AID 651965, 2013; active means well fitted falling curve with a large enough effect; inconclusive means small, poorly fitted or top-dose-only effect; inactive means no such curve, though single readings can be large or run the other way; further: potency means the concentration at half of the fitted maximal effect; the source files actives as falling curves though it sought activators and does not explain the sign; nearly all actives have a fitted effect of over 65% in size
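Buffer: 100 mM Tris/HCl pH8, 100 mM KCl, 0.05% low protease BSA, 2.5% glycerol, 0.01% Tween-20. ClpP 10 microg/mL final; 20 min RT; delta FRET normalized to ADEP and DMSO controls.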
KCNH2 3.1 inh: inhibitors of human KCNH2 3.1 potassium channel isoform | U2OS KCNH2 3.1, thallium flux FluxOr; active compounds read low | actives 0.95% (n = 340,000) | activity change, % (tested at about 1.8 µM);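 active means maximum activity change below -70%; inconclusive means maximum activity change from -70% to -50%; inactive means maximum activity change above -50%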;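 further: thallium influx rate constant from kinetic fluorescence after stimulation buffer; on the % scale 0 is the no-effect control and ±100 the full control effect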
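Channel expression came from 3.1 mutant virus (1.77 x 10^8 /mL) applied to suspended U2OS cells for 4 h. Flux was tracked with FluxOr dye plus Red40 quencher, and kinetic rate constants normalized to controls.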
p53 reactivation: re-activators of mutant p53; actives 0.063% (n = 320,000); H1299 p53-A138V BP100-luciferase reporter, luminescence, 24 h; Potency, µM (highest dose often 92.2 µM), for inactives: at the top dose activity change, positive = activation, usual class: activators; active means well fitted activation curve with a large enough effect; inconclusive means small, poorly fitted or top-dose-only effect; inactive means no such curve, though single readings can be large or run the other way; further: potency means the concentration at half of the fitted maximal effect; % of control where 0% means no effect; nearly all actives have a fitted effect of over 45% in size
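p53-null H1299 cells stably carrying temperature-sensitive p53-A138V and a BP100-luciferase reporter were pinned with compounds (4-point, 1:5 series) and held 24 hrs at 37 deg C. Luminescence was read 10 min after detection reagent.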
hERG WT inh: inhibitors of human wildtype KCNH2 potassium channel | Q12809 | actives 0.37% (n = 340,000) | U2OS, BacMam KCNH2, thallium flux FluxOr; active compounds read low | activity change, % at 1.84 µM | AID 720551;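 active means maximum activity change below -70%; inconclusive means maximum activity change between -70% and -50%; inactive means maximum activity change above -50%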; further: on the % scale 0 is the no-effect control and ±100 the full control effect
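U2OS cells transduced with wild-type KCNH2 virus are loaded with FluxOr dye for 45 min, and thallium flux is measured in kinetic reads before and after stimulation buffer. Rate constants are normalized to DMSO controls.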
Numbers without * were called inactive; ? = inconclusive; · = not tested or not shown.

SMILES	TRPV1 potentiator	TRPV1 ag	ClpP mod	KCNH2 3.1 inh	p53 reactivation	hERG WT inh
CCCNc1nc(-c2ccccc2)c(C(=O)OCC)cc1C#N	-3	?	28µM*	5	16%	-2
Cc1ccc(CCNC(=O)c2c(C)oc3ncn(CC(C)C)c(=O)c23)cc1	·	·	-4%	·	·	·
CCc1nnc(N2C(=O)c3cccc4cccc(c34)C2=O)s1	4	-5	16µM*	7	-11%	2
Cc1cc2ccccc2c[n+]1CC(=O)c1ccc(F)cc1	·	·	4%	·	·	·
O=C(COC(=O)c1ccccc1NCCO)NCCC1=CCCCC1	-4	4	25µM*	-5	11%	3
COC(=O)Cn1c(=NC(=O)c2sc3ccccc3c2Cl)sc2cc(S(N)(=O)=O)ccc21	1	3	14µM*	7	-7%	2
Cc1c(Br)cc(C(=O)NCCCN2CCOCC2)c(C)c1C	-6	4	16µM*	1	-1%	13
O=c1c(S(=O)(=O)c2cccc(Cl)c2)cn(Cc2ccccc2)c2cc(N3CCCCC3)c(F)cc12	·	·	-14%	·	·	·
COc1ccc(OCC(O)Cn2c(=N)n(Cc3ccccc3)c3ccccc32)cc1 (stereo not drawn)	-10	1	4%	-7	-13%	-1
CCCN(C(=O)C1CCN(S(=O)(=O)c2ccc(OC)c(OC)c2)CC1)C1CCS(=O)(=O)C1 (stereo not drawn)	-3	0	14µM*	15	6%	3
COc1ccc(Cc2c(C3CCCCC3)nc3c(Cl)cc(C(F)(F)F)cn23)c(C)c1	·	·	-5%	·	·	·
COc1ccc(C2Nc3ccccc3-c3cc(C)nn32)c(OC)c1 (stereo not drawn)	·	·	32µM*	·	·	·
O=C(CCCC(=O)N(c1ccc2c(c1)OCCO2)C(C(=O)NC1CCCCC1)c1ccc(F)cc1)Nc1ccccn1 (stereo not drawn)	-21	16	-1%	-76*	-6%	-4
CCc1nc(Nc2ccccc2)c2oc3ccccc3c2n1	-7	84*	2%	-31	3%	-11
Cn1c2ccccc2c2cc(/C=N/NC(=O)c3cc(O)ccc3O)ccc21	11	-1	-4%	2	-12%	-6
Cc1cccc(C)c1Nc1nnc(SCC(=O)c2ccc3c(c2)NC(=O)CO3)s1	0	9	35µM*	-7	-10%	5
O=C(NC12CC3CC(CC(C3)C1)C2)c1ccc(S(=O)(=O)N2CCOCC2)cc1	-22	?	0%	-109*	9%	2
COc1ccc(-c2oc3ncn4nc(COc5c(C)cccc5C)nc4c3c2-c2ccc(OC)cc2)cc1	·	·	4%	·	·	·
O=C(CNC(=O)C(c1ccccc1)c1ccccc1)OCC(=O)c1ccc2ccccc2c1	·	·	6%	·	·	·
Cc1ccc(C)c(NC(=O)Cn2c(=O)n(Cc3ccc4c(c3)OCO4)c(=O)c3ccccc32)c1	·	·	-4%	·	·	·
O=C(Nc1ccc(F)cc1F)c1cc(-c2ccco2)on1	11	0	-3%	12	?	6
COC(=O)c1ccccc1NC(=O)c1ccc(COc2ccc(C)c(C)c2)o1	-7	-1	?	-1	5%	4
O=C(NCc1ccccc1Cl)c1ccc(S(=O)(=O)N2CCCC2)cc1	-29	?	1%	-1	13%	-5
O=C(Cc1ccccc1)Nc1nnc2n1CCS2	·	·	0%	·	·	·

Compound activity deposited in PubChem by National Center for Advancing Translational Sciences (NCATS).
